This passage reports activity increase over dofetilide control, less the hit threshold results from PubChem BioAssay AID1835 (Johns Hopkins Ion Channel Center, 2009).

Among all 2,400 compounds or so, about 750 (31%) were called active. Some of the results follow. Unmarked numbers belong to inactive results.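 The calls were made as follows: active = median signal gain over dofetilide-blocked control wells reaching their mean plus 3 SD, so readout 1 at least 0; inactive = the rest.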

Sequence of Voltage-gated inwardly rectifying potassium channel KCNH2 (Homo sapiens) (Q12809 whole entry, looked up): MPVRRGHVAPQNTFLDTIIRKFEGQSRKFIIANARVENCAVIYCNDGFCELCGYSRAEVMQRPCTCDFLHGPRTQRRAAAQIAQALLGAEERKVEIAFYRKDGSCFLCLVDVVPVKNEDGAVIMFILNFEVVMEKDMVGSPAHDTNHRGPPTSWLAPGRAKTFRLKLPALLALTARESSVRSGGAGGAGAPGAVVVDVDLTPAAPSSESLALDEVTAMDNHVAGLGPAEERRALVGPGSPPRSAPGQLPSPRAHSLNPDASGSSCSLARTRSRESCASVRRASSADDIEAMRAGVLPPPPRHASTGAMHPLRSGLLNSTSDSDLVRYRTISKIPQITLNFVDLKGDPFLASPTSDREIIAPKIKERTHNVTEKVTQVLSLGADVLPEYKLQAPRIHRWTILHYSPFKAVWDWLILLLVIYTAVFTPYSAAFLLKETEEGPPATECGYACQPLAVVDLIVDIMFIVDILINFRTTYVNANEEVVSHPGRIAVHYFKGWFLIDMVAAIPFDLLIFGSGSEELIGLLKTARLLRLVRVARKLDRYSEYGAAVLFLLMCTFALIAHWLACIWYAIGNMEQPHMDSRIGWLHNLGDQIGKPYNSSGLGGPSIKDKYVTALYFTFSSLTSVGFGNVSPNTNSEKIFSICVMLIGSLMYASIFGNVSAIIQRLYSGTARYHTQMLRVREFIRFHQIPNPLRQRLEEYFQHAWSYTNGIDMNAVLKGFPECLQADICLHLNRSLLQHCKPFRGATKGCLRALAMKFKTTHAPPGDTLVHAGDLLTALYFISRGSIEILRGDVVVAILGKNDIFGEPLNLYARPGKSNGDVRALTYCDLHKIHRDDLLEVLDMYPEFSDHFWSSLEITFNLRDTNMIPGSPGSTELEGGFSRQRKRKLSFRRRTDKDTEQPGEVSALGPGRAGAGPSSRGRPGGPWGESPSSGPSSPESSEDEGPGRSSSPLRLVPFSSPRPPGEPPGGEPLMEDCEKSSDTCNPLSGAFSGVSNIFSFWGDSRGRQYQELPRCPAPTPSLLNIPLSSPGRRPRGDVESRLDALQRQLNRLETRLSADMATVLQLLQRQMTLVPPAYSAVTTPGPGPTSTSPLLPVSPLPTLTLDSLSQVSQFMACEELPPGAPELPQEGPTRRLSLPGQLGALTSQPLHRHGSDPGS

This experiment has as its target Voltage-gated inwardly rectifying potassium channel KCNH2 (Homo sapiens) (UniProt Q12809). Description: modulators restoring hERG flux under dofetilide – cell-based, thallium flux, duplicate retest, dofetilide IC70, confirmation (AID 1835). The following applies: hERG cell line, FluxOR thallium flux, dofetilide-blocked; at 10 µM; stronger effect = higher value.
For the compound `COc1ccc(NC(=S)Nc2ccccn2)cc1`, the activity increase over dofetilide control, less the hit threshold was -11%.
To `O=C(CC1NC(=O)NC1=O)Nc1ccccc1` (stereo unspecified) belongs -19%.
With `O=C(NC(=S)N(CCc1ccccc1)CCc1ccccc1)c1ccco1` the figure was 53% (active).
To `CC(C)OC(=O)c1c(NC(=O)c2ccco2)sc2c1CCCCC2` belongs -12%.
As for `O=C(NC(=S)NNC(=O)[C@H]1C[C@@H]1c1ccccc1)c1cccc(F)c1`, the activity increase over dofetilide control, less the hit threshold was -14%.
To `COc1ccc(CN(Cc2cccnc2)C(=S)NCCc2ccccc2)cc1OC` belongs -11%.
To `Cc1ccc(CNC(=O)c2ccc(CNc3c(N4CCCC4)c(=O)c3=O)cc2)cc1` belongs -7%.
To `COCCNC(=O)C1CC(=O)N(c2ccc(OC)cc2)C1c1ccc(OC)cc1` (stereo unspecified) belongs -24%.
Take `O=C(CSc1cccc2cccnc12)N/N=C/c1cccnc1`: the activity increase over dofetilide control, less the hit threshold was -19%.
To `O=C(N/N=C/c1cc(Cl)ccc1O)c1ccccc1Br` belongs -3%; to `CCOC(=O)Cc1csc(NC(=S)NC(=O)c2ccc(C)cc2)n1`, -18%.
With `N=C1SCC(=O)N1c1ncc(Cc2ccccc2Cl)s1` the figure was -9%.
As to `Clc1ccc(Cc2ccccc2)nn1`, the activity increase over dofetilide control, less the hit threshold is -10%.
With `CCCCn1c(N)c(C(=S)NC(=O)CC(C)(C)C)c(=O)n(C)c1=O` the figure was -3%; with `CCOC(=O)N1CCN(C(=O)c2ccc(Cl)c(S(=O)(=O)Nc3ccccc3)c2)CC1`, 5% (active).
With `CC(=O)Oc1c(-c2ccco2)oc2ccccc2c1=O`, the activity increase over dofetilide control, less the hit threshold is -1%.
Regarding `O=C1NC(=S)SC1=C1CCCCCC1`, the activity increase over dofetilide control, less the hit threshold was 53% (active).
To `Cc1csc2ncc(C(=O)N3c4ccccc4CC3C)c(=O)n12` (stereo unspecified) belongs -2%; to `CSc1nc2sc3c(c2c(=S)[nH]1)CC(C)(C)OC3`, 81% (active).
Take `CCOc1cc(C(=O)NC)cc(OCC)c1OCC`: the activity increase over dofetilide control, less the hit threshold was -13%.
To `C=CCn1c2ccccc2c(=O)c2cc(C#Cc3ccsc3)ccc21` belongs 17% (active).
With `Nc1ncnc(NC2CCS(=O)(=O)C2)c1[N+](=O)[O-]` (stereo unspecified) the figure was -12%; with `O=C(CN1CCCCCCC1)Nc1cccc(Cl)c1Cl`, -14%; with `O=C(c1n[nH]c2c1CCCC2)n1ccnc1`, -2%.
To `Cc1ccc(C(=O)Nc2nc3ccccc3c(=O)s2)cc1` belongs 53% (active).
As for `C[n+]1ccccc1/C=C/c1ccc(C#N)cc1`, the activity increase over dofetilide control, less the hit threshold is 6% (active).
With `COc1ccc(C(=O)NN/C(C)=C/C(=O)c2ccccc2)cc1` the figure was -26%; with `CCN(CC)C(=S)NC(=O)c1ccc(OC)c(Br)c1`, 11% (active); with `CCOCCCn1c(=S)[nH]c2cc(C(=O)NCCOC)ccc2c1=O`, -13%.
For `CCN1C(=O)c2cccc3c(S(=O)(=O)NCC4CCCO4)ccc1c23` (stereo unspecified), the activity increase over dofetilide control, less the hit threshold is -22%.
With `CCn1c(SCC(=O)NC(=O)NCc2ccco2)nc2sc(C)c(C)c2c1=O` the figure was 18% (active).
